Sfp inh: inhibitors of Bacillus subtilis Sfp phosphopantetheinyl transferase; actives 3.5% (n = 310,000); AID 1490; Biochemical Sfp PPTase activity, qHTS; Potency, µM, inactives show largest response in the series, negative = inhibition, actives largely listed as inhibitors; Q9F4F7;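 note: the enzyme is Sfp with the accession as filed and its product quenches rhodamine fluorescence; 0% = enzyme reaction without inhibitor and -100% = no enzyme wells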
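Compounds were incubated with enzyme (final 15 nM) for 15 min at room temperature before substrate addition started the reaction. Fluorescence at 525 nm excitation, 598 nm emission was recorded immediately and after 30 minutes.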
JMJD2A Tudor: blocks the human JMJD2A Tudor domain | AlphaScreen JMJD2A-Tudor / H3K4me3 peptide binding | Potency, µM (highest dose often 114 µM), without a hit: at the top dose activity change, negative = inhibition, most hits filed as inhibitors | actives 4.4% (n = 390,000) | AID 504339; note: % is set by controls: 0 for no effect and ±100 for the full control effect; nearly all actives have a fitted effect of over 50% in size
L3MBTL1 inh: inhibitors of human L3MBTL1. Q9Y468. AlphaScreen L3MBTL1–H3K9me1 peptide binding. Potency, µM (top dose mostly 57.1 µM), for the others: at the highest dose activity, negative = inhibition, actives largely listed as inhibitors. actives 0.66% (n = 230,000). AID 485360; note: % is set by controls: 0 for no effect and ±100 for the full control effect; nearly all actives have a fitted effect of over 60% in size
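L3MBTL1 (50 nM) pre-complexed 30 min with biotinylated H3(1-15)K9me1 peptide (75 nM), then compounds added for 30 min at room temperature; AlphaScreen streptavidin donor/nickel chelate acceptor beads (10 ug/mL final) read after 30 min dark incubation.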
BAZ2B block: blocks human BAZ2B. Potency, µM (highest dose often 114 µM), for the others: at the top dose activity change, negative = inhibition, most hits filed as inhibitors. AlphaScreen BAZ2B-H3K14Ac peptide displacement. AID 504333. actives 4.4% (n = 360,000). Q9UIF8; note: % is set by controls: 0 for no effect and ±100 for the full control effect; nearly all actives have a fitted effect of over 60% in size
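BAZ2B 50 nM plus b-H3(5-23)K14Ac 50 nM, PBS pH 7.4/0.01% Tween-20, 30 min RT; compound added (max 110 uM), 30 min RT; streptavidin donor/Ni-chelate acceptor beads 10 ug/mL final, 20 min dark; AlphaScreen read.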
G9a block: blocks human histone lysine methyltransferase G9a; Q96KQ7; G9a H3K9 monomethylation, AlphaScreen, 2 h; Potency, µM (titrated, usually from 102 µM), inactives show top-dose activity, negative = inhibition, actives largely listed as inhibitors; actives 8.8% (n = 350,000); AID 504332; note: % is set by controls: 0 for no effect and ±100 for the full control effect; nearly all actives have a fitted effect of over 75% in size
Target sequence (Q96KQ7 913-1193 limits assumed): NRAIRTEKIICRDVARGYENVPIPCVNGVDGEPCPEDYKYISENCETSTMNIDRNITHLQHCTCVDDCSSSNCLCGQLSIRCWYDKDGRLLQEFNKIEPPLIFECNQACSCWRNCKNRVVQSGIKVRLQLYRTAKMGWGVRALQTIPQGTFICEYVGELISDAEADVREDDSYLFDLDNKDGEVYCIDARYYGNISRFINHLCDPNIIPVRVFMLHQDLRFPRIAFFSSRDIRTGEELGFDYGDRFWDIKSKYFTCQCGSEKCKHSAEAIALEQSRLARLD
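Enzyme 20 nM + cpd, 15 min RT; add b-H3K9 pep 500 nM / SAM 20 uM; 2 h RT; anti-H3K9me1 Ab 0.5 ug/mL + SA donor / anti-rabbit acceptor beads 20 ug/mL each, 10 min; AlphaScreen read.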
HP1b chromo inh: HP1-beta chromodomain-methylated histone interaction inhibition; P83916; AlphaScreen HP1-beta / biotin-H3K9me3 peptide binding; Potency, µM (doses to about 114 µM), for inactives: at the highest dose activity change, negative = inhibition, usual class: inhibitors; actives 0.56% (n = 390,000); AID 540317; note: nearly all actives have a fitted effect of over 70% in size
Target sequence (P83916 whole entry, looked up): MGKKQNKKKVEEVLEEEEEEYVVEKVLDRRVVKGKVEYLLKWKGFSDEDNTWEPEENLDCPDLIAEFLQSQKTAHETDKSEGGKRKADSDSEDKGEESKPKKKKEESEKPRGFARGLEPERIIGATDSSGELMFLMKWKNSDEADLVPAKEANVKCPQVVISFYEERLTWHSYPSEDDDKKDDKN
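Compound inhibition of the preformed complex between 50 nM HP1-beta and 50 nM biotinylated H3K9me3 peptide was read by AlphaScreen. Buffer was PBS pH 7.4 with 0.01% Tween-20. Incubations ran 30 min at room temperature, with 10 ug/mL donor/acceptor beads.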
Starred values were filed as active, the others as inactive; u = inconclusive; x = no result given; [ ] = another dose, or the depositor's remark. Hits are enriched below; roughly 12% of the tested compounds scored in any of these assays. Calls come from the whole dose curve; as a rule, active = well fitted curve in the direction sought with a large enough effect; inconclusive = small, poorly fitted or top-dose-only effect, or another doubt; inactive = no such curve, though single readings can be large; an effect the other way counts as inactive or inconclusive. Potency is the fitted concentration of half-maximal effect.

SMILES	Sfp inh	JMJD2A Tudor	L3MBTL1 inh	BAZ2B block	G9a block	HP1b chromo inh
c1ccc(Nc2nc(-c3ccncc3)cs2)cc1	-16%	-11%	-20%	4%	u	17%
O=C(O)c1ccc(CS(=O)(=O)c2ccc(Br)cc2)cc1	17%	-2%	6%	12%	x	43%
O=C(/C=C/c1ccc(O)c(O)c1)c1ccccc1O	-10%	3.5µM*	-4%	40µM*	13µM*	45µM*
Cc1ccc(NC(=O)CSc2nc3ccc(NC(=O)c4ccco4)cc3s2)cc1	x	-35%	x	79µM*	u	13%
COc1cccc(Sc2ccccc2CN(C)C)c1	10%	-29%	5%	5%	-8%	u
CCOc1ccc(S(=O)(=O)N(C(=O)c2ccco2)c2cc3sc(=O)oc3c3ccccc23)cc1	5.6µM*	u	-5%	u	1.4µM*	u
O=S(=O)(c1cccs1)N1CCN(CC(O)COC2CCCc3ccccc32)CC1 (stereo unspecified)	-16%	4µM*	5%	50µM*	18µM*	u
Cn1c(SCC(=O)NC(c2ccccc2)c2ccccc2)nnc1-c1cccs1	-3%	50µM*	x	-5%	-35%[12.7 µM]	-11%
CNc1cccnc1C=NNC(N)=S	x	79µM*	x	x	x	28%
CN1CCc2c(sc3c2C(=O)NC(c2ccc(OC(=O)c4ccccc4)cc2)N3)C1 (stereo unspecified)	x	-30%	x	-17%	13µM*	-5%
O=C(CN1C(=O)S/C(=C\c2ccccn2)C1=O)Nc1ccccc1	-7%	-5%	x	-8%	-2%[0.501 µM]	29%
O=[N+]([O-])c1ccc(/C=N/Nc2ccnc3cc(Cl)ccc23)o1	-19%	40µM*	x	28µM*	40µM*	32µM*
O=C(CC1CCCCC1)NCc1ccccn1	9%	-9%	x	-5%	-27%[12.7 µM]	30%
C#CCOCCOCCOCCNc1nc(N2CCN(C(=O)C([C@@H](C)O)n3cc([C@@H](N)CCCCN)nn3)CC2)nc(N2CCN(C(=O)[C@H](CCC(=O)O)n3cc([C@@H](N)CCCCN)nn3)CC2)n1 (stereo partly specified)	x	u	-6%	x	x	41%
Cc1cccc(C)c1NC(=O)Cc1cccs1	13%	-26%	1%	-31%	11%	24%
NC(=O)C1CCN(C(=S)c2ccc(-c3ccc(Br)cc3)o2)CC1	16µM*	-11%	x	-15%	35µM*	-6%
CC1(C)C(=O)Nc2ccccc2N1C(=O)COC(=O)COc1ccc(C#N)cc1	8%	-22%	x	u	-6%[12.7 µM]	10%
COc1cccc(NC2=CC(c3ccc(C(C)C)cc3)N(c3cccc(OC)c3)C2=O)c1 (stereo unspecified)	x	-34%	x	u	u	-13%
Cc1ccc(S(=O)(=O)N2CCOCC2)cc1NC(=O)CNC1CCCC1	-29%	5µM*	6%	-23%	x	-25%
CC1CCCC(C)N1S(=O)(=O)c1ccc(NC(=O)CNCC2CCCO2)cc1 (stereo unspecified)	-2%	18µM*	6%	56µM*	8.9µM*	6%
CN1CC=C2C(C#N)=C(N)C(C#N)(C#N)C(CCc3ccccc3)C2C1 (stereo unspecified)	8%	-33%	-7%	-2%	-6%[59 µM]	19%
O=C(COC(=O)CCc1ccccc1)NNC(=O)c1ccccc1	x	3%	-9%	x	x	31%[57 µM]
Nc1nc(NCCN2CCOCC2)nc(NCc2ccccc2)c1[N+](=O)[O-]	6%	-16%	-9%	-14%	-5%	46%
Cc1[nH]c2c(Cl)cccc2c1CCNC(=O)C1CCCCC1C(=O)OCC(F)(F)F (stereo unspecified)	23%	-26%	-6%	-33%	71µM*	2%
COc1ccc(S(=O)(=O)NCc2ccccn2)cc1Br	4%	-19%	11%	11%	x	40%
SMILES	Sfp inh	JMJD2A Tudor	L3MBTL1 inh	BAZ2B block	G9a block	HP1b chromo inh
CC(=O)c1cccc(NC(=O)CN2CCN(Cc3ccccc3)CC2)c1	56µM*	0.79µM*	-8%	u	7.1µM*	u
O=C(Nc1sc2c(c1C(=O)O)CCCC2)c1ccc(Cl)cc1	8%	-23%	-5%	-30%	15%[59 µM]	25%
COc1ccc(CCNC(=O)CC2Oc3ccc(Cl)cc3NC2=O)cc1OC (stereo unspecified)	20%	-20%	x	-23%	79µM*	34%
Cc1ccc(C(=O)OCc2nnc(-c3ccccc3)o2)o1	-9%	89µM*	x	-3%	-42%[0.0925 µM]	-15%
CC(CNS(=O)(=O)c1ccccc1)(c1ccccc1)N1CCOCC1 (stereo unspecified)	22%	-2%	5%	1%	15%	39%
CC(C)Oc1ccc(CNC(=O)C2COc3ccccc3C2)cc1 (stereo unspecified)	x	-19%	x	3%	-2%[59 µM]	22%[57 µM]
O=C(O)C1Cc2[nH]cnc2C(c2ccccc2O)N1 (stereo unspecified)	79µM*	89µM*	4%	0%	17%[59 µM]	18%
COc1ccc(CN2CCN(Cc3ccc(C)cc3)CC2)c(OC)c1	-19%	3.2µM*	x	22µM*	50µM*	u
COc1cc(/C=C2\SC(=O)N(CC(=O)Nc3ccc(C)cc3)C2=O)cc(Cl)c1OCC(=O)O	14%	11µM*	u	14µM*	u	14µM*
CC(C)(C)c1c(Cl)c(O)c(-c2ccccc2)c(=O)n1-c1ccccc1	-6%	50µM*	32µM*	18µM*	x	u
Cc1ccc(S(=O)(=O)c2c(C)nn(-c3ccccc3)c2OC(=O)c2ccc(Br)o2)cc1	7%	u	2%	-33%	u	8%
CCCCOC(=O)c1ccc(NC(=S)NC(=O)c2c(Br)c(C)nn2C)cc1	4.5µM*	-24%	27%	20%	-4%[59 µM]	-13%
O=C(NCCc1ccccc1)c1nc(-c2ccc(Cl)cc2)n2c1CCCCC2	x	22µM*	x	25µM*	14µM*	-19%
O=C(Cn1c(=O)nc(-c2ccccc2)c2cc(Cl)ccc21)N1CCN(c2ccc(F)cc2)CC1	x	-20%	x	-14%	27%[59 µM]	-8%
O=[N+]([O-])c1cccc(S(=O)(=O)c2ccc(NCCO)c([N+](=O)[O-])c2)c1	5%	14µM*	-13%	-28%	-29%	u
CC(C)c1nnc(SCC(=O)Nc2ccc3c(c2)OCCO3)n1C	10%	-2%	x	-15%	-3%	16%
